OTUD3 inh = inhibitors of human OTUD3 deubiquitinase; inhibition, % at 25 µM; 0.7% of 47,000 active; purified OTUD3, Ub-rhodamine fluorescence, 2 h; OTU domain-containing protein 3 (Homo sapiens), Q5T2D3
Target sequence (Q5T2D3 whole entry, looked up, the tested form may be a part): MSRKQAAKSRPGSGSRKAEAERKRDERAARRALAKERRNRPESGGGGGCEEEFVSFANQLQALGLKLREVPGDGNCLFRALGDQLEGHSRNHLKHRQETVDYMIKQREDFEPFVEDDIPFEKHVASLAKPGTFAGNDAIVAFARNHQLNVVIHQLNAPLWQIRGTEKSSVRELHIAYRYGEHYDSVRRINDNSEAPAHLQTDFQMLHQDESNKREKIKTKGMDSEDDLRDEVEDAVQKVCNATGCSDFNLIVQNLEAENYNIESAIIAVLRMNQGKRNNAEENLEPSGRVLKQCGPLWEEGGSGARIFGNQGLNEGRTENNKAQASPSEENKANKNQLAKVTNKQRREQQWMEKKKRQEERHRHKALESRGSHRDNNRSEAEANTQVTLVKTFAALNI
USP28 block = inhibitors of human USP28 deubiquitinase; Ubiquitin carboxyl-terminal hydrolase 28 (Homo sapiens), Q96RU2; purified USP28, Ub-rhodamine cleavage fluorescence, 30 min; inhibition, % at 25 µM; 3% of 47,000 active
USP30 block = inhibitors of human USP30 deubiquitinase; Ubiquitin carboxyl-terminal hydrolase 30 (Homo sapiens), Q70CQ3; purified USP30, Ub-rhodamine cleavage fluorescence; inhibition, % at 25 µM; 5.3% of 47,000 active
USP17 inh = inhibitors of human USP17 deubiquitinase; Ubiquitin carboxyl-terminal hydrolase 17-like protein 5 (Homo sapiens), A8MUK1; purified USP17, Ub-rhodamine cleavage fluorescence, 3 h; inhibition, % at 50 µM; 6.5% of 47,000 active
Numbers stand for hits; – = inactive; · = no result shown. Only some compounds are listed: those with a hit (about 11% of all), similar ones and a draw of the others. No stated cut-off is given here; in the data, active means inhibition above about 30%; inactive means the rest.

SMILES | OTUD3 inh | USP28 block | USP30 block | USP17 inh
Cc1ccc(NC(=O)Cn2cnc3scc(-c4ccc5c(c4)CCCC5)c3c2=O)cc1C | – | – | – | –
Cc1nc2sc3c(NCC(C)C)ncnc3c2c2c1COC(C)(C)C2 | – | – | – | 43
COc1cccc(NC(=O)Cc2sc(Nc3cc(C)cc(C)c3)nc2O)c1 | – | – | – | 62
Cc1cc(NC(=O)c2[nH]nc3c2CCc2ccccc2-3)no1 | – | – | – | 64
Cc1ccc(NC(=O)C2Nc3ccccc3S(=O)(=O)N2)cc1C (centres undefined) | – | · | · | 66
CCOC(=O)c1oc2ccccc2c1NC(=O)COC(=O)c1cc(=O)[nH]c2ccccc12 | – | – | – | –
Cc1nc2cc(-c3noc(-c4nn(C)c5ccccc45)n3)ccc2o1 | – | – | 42 | –
COCCN1CCCC12CCN(C(=O)c1ccccc1F)CC2 | – | – | – | –
O=C(COc1ccc(-n2cnnn2)cc1)Nc1cc(Cl)ccc1Oc1ccccc1 | – | – | – | –
Cc1c(-c2noc(-c3ccccn3)n2)nnn1Cc1ccccc1 | – | – | – | –
O=C(Cn1cc(-c2ccccc2)oc1=O)NCc1ccc(Cl)cc1 | – | – | 35 | 41
COc1ccc(CCC(=O)Nc2ncc(C)s2)cc1OC | – | 53.8 | – | –
CC(=O)Nc1ccc(-c2nc(Cn3nc(C)cc3C)c(C)o2)cc1 | – | – | – | –
COc1cc(-c2ccno2)ccc1S(=O)(=O)Nc1ccc(C#N)cc1 | – | – | – | –
COCCCn1c(C(=O)Nc2ccccc2F)cc2c(=O)n(C)c(=O)n(C)c21 | – | – | – | –
COc1ccc(NC(=O)Cn2cc(C(=O)c3ccc(Cl)cc3)c(=O)c3cc(F)ccc32)cc1 | – | – | 39 | 31
COc1cccc(-c2cc(C(=O)Nc3cccc(C(C)=O)c3)[nH]n2)c1 | – | – | – | –
Cc1cccc2c(=O)[nH]c(CN3CCCC3c3ccc4c(c3)OCCO4)nc12 (centres undefined) | – | – | – | –
Cc1cccc(C)c1NC(=O)CCc1nc(CSc2nc3ccccc3o2)no1 | – | – | 31 | –
COc1ccc2c(c1)C=C(C(=O)Nc1ccc(-n3cnnn3)cc1)C=CO2 | – | – | 33 | 39
O=C(c1ccc2c(c1)N(Cc1ccc(F)cc1)C(=O)c1ccccc1S2=O)N1CCN(c2ccccn2)CC1 (centres undefined) | – | – | 39.5 | –
COc1ccc(NC(=O)CSc2ccc(-c3cccnc3)nn2)cc1OC | – | – | – | –
Cc1ccc(CNc2nc(Nc3ccc(C)cc3)c3cnn(C)c3n2)cc1 | – | – | – | –
O=C(Nc1ccc2c(c1)N(C(=O)C1CCCC1)CC2)c1c(F)cccc1F | – | 93 | – | 32
CCn1nccc1C1CCCN1C(=O)Nc1cc(OC)c(OC)c(OC)c1 (centres undefined) | – | – | – | –
SMILES | OTUD3 inh | USP28 block | USP30 block | USP17 inh
CC(C)N(C(=O)Cn1c(=O)[nH]c2ccccc21)c1ccccc1 | – | – | – | 58
Cc1nc2sc(C(=O)Nc3ccccc3Br)c(N)c2c(C)c1C | – | 33 | 51 | 46
O=C(NCCCN1CCCC1=O)c1ccc(N2CCCC2=O)cc1 | – | – | – | –
FC(F)(F)c1cccc(Cn2cccc2C2=NC(c3ccccc3)CO2)c1 (centres undefined) | – | – | – | –
COc1ccc(/C=C/C(=O)Nc2nc3n(n2)C(c2ccccc2)CC(=O)N3)cc1OC (centres undefined) | – | – | – | –
COc1cc(Cl)ccc1Oc1ncnc2sc(C)c(C)c12 | – | – | 46 | 62
COCCCN1Cc2cc3cc(OC)ccc3nc2OCC1=O | – | – | – | –
O=C(Cc1ccccc1)Nc1oc2ccccc2c(=O)c1-c1ccc2c(c1)OCO2 | – | – | 32 | –
CN(C)C(=O)c1ccc(Nc2nc(-c3cccnc3)nc3ccccc23)cc1 | – | – | – | 37.1
Cc1cccc(OCC(=O)Oc2ccc(-n3cnnn3)cc2)c1C | – | – | – | –
O=C(CCn1c(=O)c2sccc2n(CC(=O)OCc2ccccc2)c1=O)NCc1ccc2c(c1)OCO2 | 35 | – | 52 | –
CC(=O)O[C@H]1CC[C@]2(C)[C@H]3Cc4c(O)cc5c(c4O[C@]3(C)CC[C@H]2C1(C)C)CNC5=O | – | – | – | 34
O=C(Cc1cccc(C(F)(F)F)c1)Nc1cc(-c2ccccn2)no1 | – | – | – | –
COc1ccc(CCNC(=O)CCCn2c(=O)c3ccccc3n(Cc3ccccc3F)c2=O)cc1OC | – | – | – | –
O=C(C1CCCN(S(=O)(=O)N2CCCCCC2)C1)N1CCN(c2ccccc2)CC1 (centres undefined) | – | 54 | – | –
Cc1cccc(C(=O)N[C@@H]2C(=O)Nc3c(c(C)nn3C)[C@H]2c2ccc3c(c2)OCCO3)c1 | – | – | – | –
CCOC(=O)C1CCN(C(=O)CCc2c(C)nc3c(c(C)nn3-c3ccc(C)cc3)c2C)CC1 | – | – | – | –
COc1ccc(-c2cc3nc(C)cc(Nc4ccc(F)cc4)n3n2)cc1OC | – | – | 84.8 | –
NC(=O)c1ccc(C(=O)N2CCCC2c2ccccc2)cc1 (centres undefined) | – | – | – | –
CCOCCCNC(=O)c1cc2c(=O)n3cccc(C)c3nc2n1Cc1ccccc1 | – | – | 44.0 | 40.6
Cn1c(SCCOc2ccccc2)nnc1-c1ccc2c(c1)OCCCO2 | – | – | – | –
O=C(COc1cc([N+](=O)[O-])cc2cccnc12)NCCC1=CCCCC1 | – | – | 37 | 86
O=C(CCc1c[nH]c2ccccc12)N1C[C@@H](O)[C@H](N2CCCC2)C1 | – | – | – | –
Cc1cc(=O)oc2c1c(C)nn2-c1cccc(F)c1 | – | – | – | –
COc1ccc(CNc2nn3c(-c4ccncc4)cnc3s2)cc1 | – | 69.8 | 85.5 | 34.0
SMILES | OTUD3 inh | USP28 block | USP30 block | USP17 inh
Cc1ccc(-c2nc(Cn3cnc4sc(C)c(C)c4c3=O)cs2)cc1 | – | – | – | ·
COc1ccc(C(=O)CSc2ccc3nnc(CCNC(=O)c4ccc(OC)cc4)n3n2)cc1 | – | – | 43 | 59
Cc1cc2n(n1)CC(C)(C(=O)NCc1ccccc1)N(c1ccc3c(c1)OCCO3)C2=O (centres undefined) | – | – | – | –
Cc1ccc(S(=O)(=O)N2CCC(C(=O)OCC(=O)Nc3ccc4c(c3)CCC4)CC2)cc1C | – | – | – | –
Cc1ccc(C(CC(=O)Nc2cccc(C)n2)N2Cc3ccccc3C2=O)cc1 (centres undefined) | – | – | – | 41
Cc1ccc(C)c(C(=O)COC(=O)c2cccnc2Nc2cccc(C(F)(F)F)c2)c1 | – | – | – | –
Cc1ccc(Nc2nc(O)c(CC(=O)Nc3ccccc3C)s2)cc1C | – | – | – | 74

Source: PubChem BioAssay
